The values that follow come from publication PMC4336329 (PLoS ONE, 2015).

Among all 310,000 compounds or so, about 14,000 (4.5%) showed an effect of 50% or more. Effects have a minus sign here. The list comes from a sample in which strong results are over-represented; it also holds similar structures and randomly drawn compounds.
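Also: peak tail current of the secondary pulse compared with the same well before compound.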

The target in the assay is human ether-à-go-go-related gene (hERG) potassium channel (human, UniProt Q12809). Nature of the assay: primary screen, population patch clamp on CHO cells stably expressing hERG; higher = less effect of the substance.
Sequence of human ether-à-go-go-related gene (hERG) potassium channel (Q12809 whole entry, looked up): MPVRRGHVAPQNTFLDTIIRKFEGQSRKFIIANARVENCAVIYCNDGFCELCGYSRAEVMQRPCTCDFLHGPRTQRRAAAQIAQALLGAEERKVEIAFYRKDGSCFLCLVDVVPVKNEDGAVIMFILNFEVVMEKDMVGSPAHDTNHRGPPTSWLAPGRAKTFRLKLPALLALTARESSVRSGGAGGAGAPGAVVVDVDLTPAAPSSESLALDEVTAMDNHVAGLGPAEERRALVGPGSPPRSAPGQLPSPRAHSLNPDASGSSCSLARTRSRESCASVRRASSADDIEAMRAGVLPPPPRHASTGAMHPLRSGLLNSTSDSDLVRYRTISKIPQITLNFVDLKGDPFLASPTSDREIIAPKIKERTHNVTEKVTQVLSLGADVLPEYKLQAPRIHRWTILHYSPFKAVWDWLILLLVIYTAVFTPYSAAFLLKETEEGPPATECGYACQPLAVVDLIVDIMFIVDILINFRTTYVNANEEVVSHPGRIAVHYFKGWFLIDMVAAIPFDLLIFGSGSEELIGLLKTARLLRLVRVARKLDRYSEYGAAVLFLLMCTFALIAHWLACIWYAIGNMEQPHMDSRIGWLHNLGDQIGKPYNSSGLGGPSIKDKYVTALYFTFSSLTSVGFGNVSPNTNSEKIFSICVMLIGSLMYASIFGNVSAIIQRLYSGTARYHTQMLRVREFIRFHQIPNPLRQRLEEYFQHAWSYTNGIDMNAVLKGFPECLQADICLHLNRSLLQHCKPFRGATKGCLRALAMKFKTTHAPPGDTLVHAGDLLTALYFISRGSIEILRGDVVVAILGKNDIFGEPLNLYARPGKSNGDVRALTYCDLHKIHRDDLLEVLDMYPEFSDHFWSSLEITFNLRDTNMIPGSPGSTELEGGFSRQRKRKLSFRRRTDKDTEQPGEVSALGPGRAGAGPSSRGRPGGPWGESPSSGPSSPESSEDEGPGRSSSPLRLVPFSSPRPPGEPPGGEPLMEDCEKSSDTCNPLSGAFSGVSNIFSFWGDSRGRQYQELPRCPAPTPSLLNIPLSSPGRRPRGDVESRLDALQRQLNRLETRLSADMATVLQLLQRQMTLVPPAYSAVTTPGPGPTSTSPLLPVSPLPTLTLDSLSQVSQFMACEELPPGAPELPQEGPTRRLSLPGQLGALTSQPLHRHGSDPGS
As to `Cc1cc(C)c(S(=O)(=O)Nc2ncn[nH]2)cc1C`, the “hERG current change (%, negative = inhibition) at 10uM” value is on record as 42.8%.

With `CCn1nc(C)c(CNCc2cn[nH]c2-c2cc3ccccc3o2)c1C`, the “hERG current change (%, negative = inhibition) at 10uM” value is listed as -19%.

As to `O=C(c1ccc([N+](=O)[O-])cc1)N1CCN(C(=O)c2ccco2)CC1`, the “hERG current change (%, negative = inhibition) at 10uM” value came out at -47.4%.

In the case of `Cl.c1ccc2c(Nc3nc(N4CCOCC4)c4ccccc4n3)cccc2c1`, the “hERG current change (%, negative = inhibition) at 10uM” value is recorded as -6.79%.

On to `Nc1c(C(=O)CSc2nc(-c3ccccc3)cs2)c(=O)[nH]c(=O)n1C1CC1`, for which the “hERG current change (%, negative = inhibition) at 10uM” value is -7.63%.

For the compound `CCOc1cccc2sc(N(CCN(CC)CC)C(=O)c3cccc(N4C(=O)CCC4=O)c3)nc12.Cl`, the “hERG current change (%, negative = inhibition) at 10uM” value is -68.4%.

As to `COc1ccc(-c2n[nH]c(=S)n2-c2ccc(C)cc2C)cc1`, the “hERG current change (%, negative = inhibition) at 10uM” value was 19.5%.

As for `Cc1nn(-c2ccccc2)c(C)c1-c1nnc(C(F)(F)F)o1`, the “hERG current change (%, negative = inhibition) at 10uM” value is reported as 2.32%.

Regarding `CC(NC(=O)CSc1nnc(CC(=O)Nc2ccc(Cl)c(Cl)c2)n1C)c1ccccc1` (stereo not shown), the “hERG current change (%, negative = inhibition) at 10uM” value is 4.55%.

As for `O=C(COC(=O)CSc1ccc([N+](=O)[O-])cc1)NCC1CCCO1` (stereo not shown), the “hERG current change (%, negative = inhibition) at 10uM” value is on record as 12.3%.

`CCOc1ccc(NC(=S)NC(=O)/C=C/c2ccc(OC)cc2)c([N+](=O)[O-])c1`: the “hERG current change (%, negative = inhibition) at 10uM” value came to 7.26%.

As to `COCCCn1cnnc1SCc1nc2sc(C(C)=O)c(C)c2c(=O)[nH]1`, the “hERG current change (%, negative = inhibition) at 10uM” value is recorded as -17%.

Consider `COc1ccc2ccccc2c1CNC(C)CCc1ccccc1.O=C(O)C(=O)O` (stereo not shown), for which the “hERG current change (%, negative = inhibition) at 10uM” value is given as -77.8%.

Take `CN(C)CCNC(=O)c1cc2c(s1)-c1ccccc1OC2`: the “hERG current change (%, negative = inhibition) at 10uM” value is -67.2%.

Regarding `C=CCNC(=O)NC(=O)COn1nnc2ccc(S(=O)(=O)N(C)C)cc21`, the “hERG current change (%, negative = inhibition) at 10uM” value is listed as 5.69%.

For `O=C(/C=C/c1ccccc1Cl)NCCCn1ccnc1`, the “hERG current change (%, negative = inhibition) at 10uM” value is on record as -17%.

For the compound `Cc1cc(O)c(C(C[N+](=O)[O-])c2ccc(Cl)cc2Cl)c(=O)o1` (stereo not shown), the “hERG current change (%, negative = inhibition) at 10uM” value is recorded as 6.51%.

Consider `O=C(c1ccc(-c2ccccc2)cc1)C1CCCN(C(=O)c2ccncc2)C1` (stereo not shown), for which the “hERG current change (%, negative = inhibition) at 10uM” value is -13.4%.

As to `CCNc1nc2[nH]c(=O)c3c(c2s1)OC(N)=C(C#N)C3c1ccc(C)cc1` (stereo not shown), the “hERG current change (%, negative = inhibition) at 10uM” value was 1.97%.

Take `CN(C)C1(CNC(=O)C2CCN(S(=O)(=O)c3cc(Cl)ccc3Cl)CC2)CCCCC1`: the “hERG current change (%, negative = inhibition) at 10uM” value is -64.1%.

As for `Cc1ccc(C(=O)Nc2cccc(C(F)(F)F)c2)cc1NC(=O)c1csc(-c2ccncc2)n1`, the “hERG current change (%, negative = inhibition) at 10uM” value was -62.5%.

For `CCOC(=O)/C(C#N)=C/C=C1\C=Cc2ccccc2N1CC`, the “hERG current change (%, negative = inhibition) at 10uM” value is 7.18%.

On to `CC(=O)N1c2ccc(S(=O)(=O)NCC3CCC(C(=O)NCc4ccc(C)o4)CC3)cc2CC1C` (stereo not shown), for which the “hERG current change (%, negative = inhibition) at 10uM” value is -3.13%.

Regarding `Cc1cc(C)c2oc(-c3ccc(C)c(NC(=S)NC(=O)/C=C/c4ccco4)c3)nc2c1`, the “hERG current change (%, negative = inhibition) at 10uM” value is 11.2%.

Take `CCOC(=O)c1c(NC(=O)Cc2ccccc2)sc2c1CC(C)(C)NC2(C)C`: the “hERG current change (%, negative = inhibition) at 10uM” value is -52%.

As to `Cc1ccc(C(=O)Nc2ccc3cn[nH]c3c2)cc1S(=O)(=O)N1CCOCC1`, the “hERG current change (%, negative = inhibition) at 10uM” value is listed as -8.78%.

Consider `O=C(c1cccs1)[C@@H]1[C@@H]2C(=O)N(Cc3ccc4c(c3)OCO4)C(=O)[C@@H]2C2c3ccccc3C=CN21` (stereo partly shown), for which the “hERG current change (%, negative = inhibition) at 10uM” value is given as -26.7%.

For `CN(C)CCn1c(=O)n(-c2cccc(Cl)c2)c(=O)c2c3c(sc21)CCCCC3`, the “hERG current change (%, negative = inhibition) at 10uM” value is given as -20.7%.
